GPR151 ag: activators of human GPR151, primary screen, cell-based, PathHunter beta-arrestin, luminescence | G-protein coupled receptor 151 (Homo sapiens), Q8TDV0 | PathHunter beta-arrestin GPR151 cells | activation, % at 11.2 µM | actives 1% (n = 650,000) | AID 1508602, 2020; in the data active means activation above about 4.9%
MITF inh: MITF inhibitors, primary screen, biochemical, AlphaScreen, human. Microphthalmia-associated transcription factor (Homo sapiens), O75030. AlphaScreen MITF homodimerization, bead proximity signal. inhibition, % at 2.6 µM. actives 0.91% (n = 650,000). AID 1259374, 2018; in the data active means inhibition above about 50%
Target sequence (O75030 whole entry, looked up): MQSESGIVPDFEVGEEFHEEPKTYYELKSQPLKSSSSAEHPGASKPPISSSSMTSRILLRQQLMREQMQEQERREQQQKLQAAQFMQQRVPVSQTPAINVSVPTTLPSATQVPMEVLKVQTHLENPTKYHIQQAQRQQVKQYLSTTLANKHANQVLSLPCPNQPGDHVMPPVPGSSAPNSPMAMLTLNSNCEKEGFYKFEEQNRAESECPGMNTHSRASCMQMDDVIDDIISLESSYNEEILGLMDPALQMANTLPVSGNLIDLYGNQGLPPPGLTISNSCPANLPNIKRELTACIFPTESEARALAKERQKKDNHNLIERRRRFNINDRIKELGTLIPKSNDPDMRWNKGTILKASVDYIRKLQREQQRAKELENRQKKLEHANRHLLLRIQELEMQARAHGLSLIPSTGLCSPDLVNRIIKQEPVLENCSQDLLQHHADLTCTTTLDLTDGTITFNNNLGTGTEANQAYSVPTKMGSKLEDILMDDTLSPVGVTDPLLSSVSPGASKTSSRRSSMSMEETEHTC
FBW7 activator: FBW7 E3 ligase activators, primary screen, biochemical, AlphaScreen, human; normalized activity (activation), % at 26.1 µM; AlphaScreen FBW7–phospho-cyclin E peptide binding, activator screen; F-box/WD repeat-containing protein 7 (Homo sapiens), Q969H0; actives 0.13% (n = 650,000); in the data active means normalized activity above about 1.9%;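 further: purified mutant Fbw7 with reduced substrate affinity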
TEAD-YAP inh: TEAD-YAP interaction inhibition, primary screen, TEAD-YAP interaction inhibitor project, luminescence, HEK-TIYL cells; TEAD-Gal4/YAP UAS-luciferase luminescence; inhibition, % at 9.12 µM; actives 1.4% (n = 640,000); in the data active means inhibition above about 32%
GPR151 conf act: GPR151 activators, triplicate retest, confirmation, cell-based, PathHunter beta-arrestin, luminescence | GPR151 PathHunter beta-arrestin cells, 90 min; % of EA-reagent control over plate median | shares compounds with GPR151 ag | 6,700 tested, under 10 active | activation, % at 11.2 µM;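 active means mean percent activation across replicates above the confirmation screen cutoff of 4.91%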
GPR119 ag: GPR119 activators in beta-arrestin cells, counter-screen for GPR151 activator project, cell-based, PathHunter beta-arrestin, luminescence, triplicate; shares compounds with GPR151 ag; 90 min; 0 = compound-well median, 100 = enzyme-acceptor control; activation, % at 11.2 µM; actives 0.3% (n = 6,700); AID 1508611, 2020;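 active means mean percent activation in the counterscreen above 29.09%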;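 further: counterscreen on off-target GPR119 to flag nonselective hits from the GPR151 activator screen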
A number is an active result; - = inactive; . = no result given. The list is not random: actives were taken first. Their share in the collection is about 3.5%.

SMILES	GPR151 ag	MITF inh	FBW7 activator	TEAD-YAP inh	GPR151 conf act	GPR119 ag
Cc1cc(NC(=O)CSc2nc3ccsc3c(=O)n2-c2ccc(C(N)=O)cc2)no1	5.0	-	-	-	-	-
Cc1cc(C)c2sc(-c3ccccc3)cc(=O)c2c1	-	-	-	-	.	.
Cc1ccc(CCC(=O)Nc2ccc([N+](=O)[O-])cc2Cl)o1	5.2	-	-	-	-	-
CC(=O)Nc1cccc(NC(=O)COc2ccc(Oc3ccccc3)cc2)c1	-	-	-	-	.	.
CN(C)c1ccc(/C=C2\C(=O)ON=C2c2ccccc2)cc1[N+](=O)[O-]	5.8	72.3	-	-	-	-
CC(C)n1nnnc1C(c1ccccc1F)N1CCN(c2ccccc2)CC1 (stereo not drawn)	6.0	-	-	-	-	-
c1cncc(C(c2nnnn2C2CCCCC2)N2CCN3CCCC3C2)c1 (stereo not drawn)	-	-	-	-	.	.
CSCCC(C)N1CCC(Oc2ccc(C(=O)NCc3ccncc3)cc2)CC1 (stereo not drawn)	5.0	-	-	-	-	-
NC(=O)c1ccccc1NC(=O)c1ccc(Cl)cc1	-	-	-	-	.	.
C=CCSC1=C(C#N)C2(CCCCC2)C(C#N)=C(N)N1	-	-	-	-	.	.
C=CCOC(=O)C1=C(C)NC(SCC(=O)Nc2cccc(C(C)=O)c2)=C(C#N)C1c1ccc(O)c(OC)c1 (stereo not drawn)	-	-	-	-	.	.
Cc1ccc(-c2nnc(C3CCN(S(=O)(=O)c4ccc(Cl)s4)CC3)o2)cc1	7.0	-	-	-	-	-
COc1cc(CN2CCN(c3ccccc3C)CC2)cc(OC)c1OC	-	-	-	-	.	.
Cc1cc(C)c(S(=O)(=O)N(C)CC(=O)Nc2ccc(Br)cc2F)c(C)c1	-	-	-	-	.	.
FC(F)(F)c1ccc(Cn2cnc3c(Nc4ccc(N5CCOCC5)cc4)nc(Cl)nc32)cc1	6.9	-	-	-	-	-
CC(=O)Nc1ccc(C(=O)CSc2nncn2C)cc1	9.6	-	-	-	-	-
COc1ccc(CNC(=O)CN(c2cccc(C(F)(F)F)c2)S(=O)(=O)c2ccccc2)cc1	-	-	-	-	.	.
COc1cc(Br)cc(/C=N/NC(=O)CNc2ccccc2C)c1O	5.9	-	-	-	-	-
O=C(O)CN1C(=O)/C(=C/c2ccc(I)o2)SC1=S	6.7	55	-	-	-	-
O=C(CSc1n[nH]c(-c2ccncc2)n1)c1ccc(Cl)cc1	5.0	-	-	-	-	-
COc1ccc(C(c2nnnn2C(C)C)N2CCN(c3ccccc3OC)CC2)cc1 (stereo not drawn)	-	-	-	-	.	.
Nc1nc2ccc(Cc3nc4ccccc4o3)cc2s1	-	-	-	-	.	.
COc1ccc(NC(=O)Cc2ccccc2[N+](=O)[O-])cc1OC	6.5	-	-	-	-	-
Cc1nnc(SCC(=O)N2CCc3ccccc3C2)[nH]c1=O	10.4	-	-	-	-	-
O=C(C[n+]1cccc2ccccc21)c1ccc(Br)cc1	15	-	-	-	-	-
SMILES	GPR151 ag	MITF inh	FBW7 activator	TEAD-YAP inh	GPR151 conf act	GPR119 ag
Cc1cc(C(F)(F)F)nc2snc(Br)c12	5.2	-	-	-	-	-
Cc1ccccc1Nc1nc(N)nc(CSc2ncnc3sccc23)n1	-	-	-	-	.	.
O=C(OCc1nc2ccccc2s1)c1ccccc1	6.7	-	-	-	-	-
COc1ccc(OC)c(C(C)NC(=O)c2ccccc2Cl)c1 (stereo not drawn)	14.9	-	-	-	-	-
O=C(c1ccccc1)N1CCN(Cc2ccccc2)CC1	-	-	-	-	.	.
CCCN1C(=O)/C(=C/c2nc3ccccc3c(=O)n2CC)c2ccccc21	-	-	-	-	.	.
COc1ccc(-c2csc(Nc3ccccc3OC)n2)c(OC)c1	-	-	-	-	.	.
Cc1n[nH]c(C)c1CCC(=O)O	4.9	-	-	-	-	-
CCCc1nnc(NC(=O)NCN2C(=O)C3C4C=CC(C4)C3C2=O)s1 (stereo not drawn)	-	-	-	-	.	.
O=C(N/N=C/c1cccs1)C1CC(=O)N(c2ccc(Cl)cc2)C1 (stereo not drawn)	12	-	-	-	-	-
Cc1ccc(/C=C2\N=C(c3ccc(-c4ccccc4)cc3)OC2=O)cc1	-	-	-	-	.	.
Cc1cccn2cc(-c3c[nH]c4ccccc34)nc12	-	-	-	-	.	.
O=C(NCCc1ccccc1)c1cccn2c(=O)c3ccccc3nc12	-	-	-	-	.	.
CCOc1ccc2[nH]c(=O)c(CN(Cc3ccc(OC)cc3)C(=O)N(C)C)cc2c1	8.3	-	-	-	-	-
C=CCNc1nc(-c2cccnc2)cs1	-	-	-	-	.	.
CCCn1c(N2CCN(CC(=O)c3ccc(F)cc3)CC2)nc2ccccc21	-	-	-	-	.	.
COc1ccccc1-c1cc(NC(=NCc2ccco2)SC)n[nH]1	6.4	-	-	50	-	-
CCOC(=O)c1cnc(OC)[nH]c1=O	-	-	-	-	.	.
O=C(CC12CC3CC(CC(C3)C1)C2)Nc1cccc2ncccc12	6.3	-	-	-	-	-
O=C(c1cc2ccccc2oc1=O)N1CCN(c2ccccc2)CC1	6.3	-	-	-	-	-
CCOc1ccccc1/C=N/Nc1ncnc2nc[nH]c12	-	-	-	-	.	.
CCN(CC)c1nc(NCc2cccc(C(F)(F)F)c2)nc(Nc2ccc(C(F)(F)F)cc2)n1	-	-	-	-	.	.
CCSc1nnc(NC(=O)COc2ccc(Cl)cc2Cl)s1	7.2	-	-	-	-	-
COC(=O)CNC(=O)CN1C(=O)C(C(C)C)Oc2ccc(C)cc21 (stereo not drawn)	-	-	-	-	.	.
C/C(=N\NC(=O)c1ccc(F)cc1)c1ccc([N+](=O)[O-])cc1	8.1	-	-	-	-	-
CCOC(=O)c1c(C)n(C)c2ccc(OCC(O)Cn3nnc4ccccc43)cc12 (stereo not drawn)	6.0	-	-	-	-	-
CCn1c(=O)c(C(=O)NNC(=O)c2ccc([N+](=O)[O-])cc2)c(O)c2ccccc21	21	-	-	-	-	-

Bioassay records: PubChem BioAssay, The Scripps Research Institute Molecular Screening Center
